# Screens from PubChem BioAssay.
# HepG2 tox – kills HepG2 cells in TGF-b inhibitor counter-screen. HepG2 CAGA-GFP viability, ATP luminescence, 18 h. Potency, µM (series often up to 46.1 µM), without a hit: at the highest dose activity change, negative = cytotoxicity, actives largely listed as cytotoxic. 410,000 tested, 0.76% active. AID 588856; note: potency is the fitted concentration of half-maximal effect
#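 CellTiter-Glo luminescence gave cytotoxicity after 18 hours at 37 degrees C. The cells were HepG2 CAGA-GFP in 1% FBS DMEM, stimulated with 500 pg/mL TGF-beta after compound addition. %Activity was normalised to no-cell wells (complete cell-killing) and DMSO (no toxicity), and curves were fitted and classified.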
# TGFb SMAD3 inh – inhibitors of TGF-b signaling; HepG2 CAGA-GFP TGF-b/SMAD3 reporter, GFP fluorescence, 18 h; TGF-beta stimulated, 500 pg/mL final; 410,000 tested, 1.2% active; Potency, µM (series often up to 46.1 µM), for inactives: at the highest dose activity, negative = inhibition, usual class: inhibitors; note: potency is the fitted concentration of half-maximal effect; % is set by controls: 0 for no effect and ±100 for the full control effect; nearly all actives have a fitted effect of over 65% in size
#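 Inhibition was scored as loss of TGF-beta-induced (500 pg/mL final, 18 hours, 37 degrees C) GFP in HEPG2 cells carrying a CAGA-GFP reporter, in DMEM with 1% FBS. Well GFP was summed per cell; Activity was normalised to unstimulated and stimulated DMSO wells, then concentration-response fitting.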
# IL1B secr inh – inflammasome signaling inhibition, IL-1 beta readout. AID 743279. THP-1 LPS/ATP IL-1B secretion, AlphaLISA, 16 h; stronger effect = lower value. activity change, % at 57.5 µM. 360,000 tested, 4.7% active; in the data active = activity change below about -50%; inconclusive = mostly about -30% to -49%; note: % is set by controls: 0 for no effect and ±100 for the full control effect
#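 THP-1 cells pretreated 1 hr with compounds (up to 57.5 uM final), then stimulated with LPS (250 ng/mL final) plus ATP (1.25 mM final); secreted IL-1B measured by AlphaLISA after 16 hr, decreased signal indicating inhibition.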
# DT40 TDP1 no CPT – qHTS for Inhibitors of human tyrosyl-DNA phosphodiesterase 1 (TDP1): qHTS in cells in absence of CPT; DT40 Tdp1-/- hTDP1 cells, no CPT, ATP luminescence, 48 h; Potency, µM (highest dose often 46.2 µM), for the others: top-dose activity change, negative = growth inhibition, actives largely listed as inhibitors; 420,000 tested, 15% active; AID 686978, 2013; note: potency is the fitted concentration of half-maximal effect; % is set by controls: 0 for no effect and ±100 for the full control effect; nearly all actives have a fitted effect of over 55% in size
#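 Growth kinetics read by CellTiter-Glo luminescence after ≥48 hr at 37 °C. Cells: DT40 Tdp1-/- stably carrying human TDP1, 400 per well, compound exposure in the absence of CPT (DMSO vehicle).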
# ASM inhibitor – human S-ASM enzyme inhibition; P17405; placental ASM, HMU-PC fluorogenic substrate, 60 min; Potency, µM (doses to about 57.5 µM), for inactives: at the highest dose activity change, negative = inhibition, hits mostly inhibitors; 340,000 tested, 0.006% active; AID 504937; note: potency is the fitted concentration of half-maximal effect
# Target sequence (P17405 47-631 limits assumed): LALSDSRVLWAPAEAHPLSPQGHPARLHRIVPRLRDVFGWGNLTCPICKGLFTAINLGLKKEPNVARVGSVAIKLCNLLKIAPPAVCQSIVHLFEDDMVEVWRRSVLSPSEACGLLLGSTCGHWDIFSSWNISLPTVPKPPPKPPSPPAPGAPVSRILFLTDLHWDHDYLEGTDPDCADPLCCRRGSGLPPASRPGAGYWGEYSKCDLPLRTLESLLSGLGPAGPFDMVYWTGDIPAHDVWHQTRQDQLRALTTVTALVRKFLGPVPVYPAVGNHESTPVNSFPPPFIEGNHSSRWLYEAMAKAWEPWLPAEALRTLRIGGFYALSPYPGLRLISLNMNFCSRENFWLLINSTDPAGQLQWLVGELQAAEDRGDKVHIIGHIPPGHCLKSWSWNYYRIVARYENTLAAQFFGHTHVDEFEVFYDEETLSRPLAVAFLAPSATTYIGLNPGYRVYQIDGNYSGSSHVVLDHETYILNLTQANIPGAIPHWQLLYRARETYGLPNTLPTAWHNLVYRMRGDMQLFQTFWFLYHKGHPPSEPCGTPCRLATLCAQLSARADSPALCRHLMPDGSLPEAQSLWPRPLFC
#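 Fluorescence read-out (Ex 386 nm, Em 447 nm) after stopping the reaction at pH 10. Enzyme: ASM from human placenta; substrate HMU-PC0, 9 uM final; 60 min, 37 °C. Compound preincubation 10 min, ambient temperature.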
# TDP1 cell CPT – DT40-hTDP1 cell growth loss with CPT. chicken DT40 Tdp1-/-;hTDP1 cells + 20 nM CPT, ATP luminescence, 48 h. Potency, µM (series often up to 46.2 µM), without a hit: top-dose activity change, negative = growth inhibition, most hits filed as inhibitors. 420,000 tested, 12% active. AID 686979; note: potency is the fitted concentration of half-maximal effect; % is set by controls: 0 for no effect and ±100 for the full control effect; nearly all actives have a fitted effect of over 55% in size
#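 Chicken DT40 Tdp1-/- cells stably complemented with human TDP1 were seeded at 400 cells/well in medium containing 20 nM camptothecin, exposed to pin-transferred compounds, and grown at 37 °C for at least 48 hr. Viability was read as ATP luminescence.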
# Numbers without * were called inactive; u = inconclusive; x = no result given. Shown are actives, neighbours in structure and some others; about 19% of the full set was active somewhere. Unless noted, calls come from the whole dose curve; as a rule, active = well fitted curve in the direction sought with a large enough effect; inconclusive = small, poorly fitted or top-dose-only effect, or another doubt; inactive = no such curve, though single readings can be large; an effect the other way counts as inactive or inconclusive.
SMILES,HepG2 tox,TGFb SMAD3 inh,IL1B secr inh,DT40 TDP1 no CPT,ASM inhibitor,TDP1 cell CPT
CCCOc1cccc(C(=O)Nc2cccc3cccnc23)c1,-17.1%,3.2%,x,u,x,23.1µM*
CC(=O)N1c2ccc(S(=O)(=O)NCC3CCC(C(=O)NC4CCC(C)CC4)CC3)cc2CC1C (configuration not stated),-14.0%,-5.4%,31.1,-24.0%,6.2%,u
Cc1c(CCOC(=O)CC23CC4CC(CC(C4)C2)C3)sc[n+]1CC(=O)c1ccc(Br)cc1,-115.6%,u,-61.5*,25.9µM*,-2.8%,u
Cc1ccc(CN2CC[C@H]3C=CCc4cccc(c43)C2)cc1,-47.1%,u,18.7,20.6µM*,9.0%,u
Cc1ccc(S(=O)(=O)N2CCN(CC(O)COc3ccccc3)CC2)cc1 (configuration not stated),5.8%,-3.1%,15.8,-16.0%,3.6%,3.7%
Fc1cccc(CNc2ncnc3cc(Cl)ccc23)c1F,-35.8%,u,15.3,10.3µM*,21.7%,16.4µM*
CN(CCCC(=O)Nc1ccc(Br)cc1F)S(=O)(=O)c1ccccc1,-24.3%,u,18.2,u,-1.7%,u
CCOc1ccc(NC(=O)Cn2cc(C(=O)CC)c3ccccc32)cc1,-12.1%,-6.1%,14.6,25.9µM*,5.7%,13µM*
CCCCNC(=O)C1(C)CCCCN1C(=O)c1cc(-c2ccccc2)cs1 (configuration not stated),-17.8%,-12.0%,33.1,8.2µM*,x,13µM*
O=C(Nc1ccccc1O)c1ccc(Cl)cc1,-34.2%,-9.7%,113.7,23.1µM*,-3.3%,16.4µM*
COc1cccc(C(C)(O)c2nc(-c3ccc(OC)c(OC)c3)cs2)c1 (configuration not stated),-16.4%,3.3%,-25.1,u,x,u
CCOC(=O)/C(=C/C=C1\Sc2cc(OCC)c(OCC)cc2N1CC)C(C)=O,-6.4%,198.7%,-1.7,4.61µM*,-27.3%,7.31µM*
CC1(C)OC2C(CO)OC(n3cnc4c(=O)[nH]c(N)nc43)C2O1 (configuration not stated),x,x,x,-5.4%,x,-3.4%
CCCC(C)(C)C(=O)N1CCC1(C)C(=O)Nc1cccc(OC)c1 (configuration not stated),-12.9%,u,-7.5,u,x,u
OCC1CCN(Cc2cn(Cc3ccccc3)nc2-c2cc3ccccc3o2)CC1,6.4%,3.7%,-55.8*,u,-0.3%,u
COc1ccc(CCNC(=O)c2ccc3c(Cl)c4c(nc3c2)CCCC4)c(OC)c1,-36.2%,u,x,18.4µM*,x,16.4µM*
CCN(C1CCCCC1)S(=O)(=O)c1ccc(OC)c(C)c1,2.6%,5.5%,18.7,16.4µM*,-3.0%,14.6µM*
CN(C)CCN(C(=O)c1cccs1)c1nc2cc3c(cc2s1)OCCO3,1.5%,18.7%,-10.9,23.1µM*,x,u
CCN1C(=O)c2ccc(C(=O)NCc3ccco3)cc2C1=O,4.9%,-2.6%,11.2,-1.5%,2.6%,24.2%
Cc1ccc(NC(=O)c2cc3c(=O)n(Cc4ccco4)ccc3nc2C)cc1C,-16.9%,u,x,u,x,25.9µM*
O=C(CNS(=O)(=O)c1ccc(Cl)cc1)N1CCN(c2ccc(F)cc2)CC1,-9.2%,-6.2%,-7.5,u,-1.2%,u
Cn1ncc(SCc2ccccc2)c(Cl)c1=O,5.8%,-4.0%,x,10.3µM*,-2.0%,9.2µM*
CC1=C(C(=O)Nc2ccccc2)C(c2cccc(Cl)c2)n2nc(SCC(=O)c3ccc(C)cc3)nc2N1 (configuration not stated),-3.0%,1.6%,x,-6.9%,x,-1.0%
CCCN(CCC)S(=O)(=O)c1ccc(C(=O)N2CCC(=O)c3ccccc32)cc1,-2.3%,2.1%,18.6,23.1µM*,-3.1%,u
COc1ccccc1C=C1CCc2ccccc2C1=O,-51.2%,u,-7.2,u,x,u
SMILES,HepG2 tox,TGFb SMAD3 inh,IL1B secr inh,DT40 TDP1 no CPT,ASM inhibitor,TDP1 cell CPT
COc1nc(N(C)C)nc(N(C#N)CCOC(C)=O)n1,2.0%,12.5%,u,17.4%,3.6%,u
Cc1nn(-c2ccccc2)c(N2CCCC2)c1/C=N/NC(=O)c1ccccc1O,-28.5%,-9.9%,14.5,u,-11.4%,u
COc1ccc2nc(NC(=O)c3nc(S(=O)(=O)Cc4ccc(C)cc4)ncc3Cl)sc2c1,-99.7%,4.47µM*,x,2.31µM*,x,1.64µM*
COC1=Nc2ccccc2N2CCN=C12,-18.2%,1.0%,-17.7,39.2%,x,9.6%
COc1cc(OC)cc(C(=O)NCCNc2nc3cc(C)cc(C)c3cc2C#N)c1,-26.5%,u,-6.0,23.1µM*,355.3%,u
Cc1cc(C)cc(NC(=O)CCCSc2nc3ccccc3[nH]2)c1,1.7%,13.7%,u,u,-3.1%,u
CC(Nc1ccc(S(=O)(=O)N2CCN(C)CC2)cc1[N+](=O)[O-])c1ccccc1 (configuration not stated),-26.4%,-0.9%,-13.0,23.1µM*,-9.8%,16.4µM*
Cc1ccc(S(=O)(=O)Nc2ccccc2O)cc1,x,x,-7.7,-18.8%,x,2.3%
CCn1nc(-c2ccccc2C)nc2c(=O)n(C)c(=O)nc1-2,0.631µM*,0.891µM*,x,1µM*,x,1µM*
CCN(CC(=O)NCc1ccc(Cl)cc1)CC(=O)Nc1ccc(C(N)=O)cc1,4.1%,3.5%,9.7,-8.1%,3.2%,-2.0%
O=C(NCCCn1ccnc1)c1ccc(-c2cccc(Cl)c2Cl)o1,-41.5%,u,-26.4,u,-4.0%,18.4µM*
Cc1ccc(C(=O)N2CCCC(C(=O)c3ccc(Oc4ccccc4)cc3)C2)cn1 (configuration not stated),-55.5%,-28.9%,-79.9*,16.4µM*,0.0%,20.6µM*
